For one experiment, the target named is FAM178A. In words: pooled miR-30 sensor sort-seq; sequence = guide strand. The conditions noted are these: shRNA.
Sequence TTTGGTATCATAGATTCTCTTG yielded a sensor-assay potency score (higher = more potent) of -0.0968.

As to TATGTCTTCTTGTAGTTGCTTC, the sensor-assay potency score (higher = more potent) was 0.216.

TTTTTCTTGAGAGATGTCCATT gave a sensor-assay potency score (higher = more potent) of -1.17. TTTAGTTCTCGTTCTCTGCAGT displayed a sensor-assay potency score (higher = more potent) of -0.0234. The sequence TATTGAAAAACACAGCTGCTAC yielded a sensor-assay potency score (higher = more potent) of -0.444. Same read-out and setting: as for TTTAATTGCAGACTTTTCCTGA, the figure is 0.605; as for TAAGAAGCTAGTGACAACTGGA, 0.82; as for TAGTTTTGTCTCCTTCTCCTTT, -0.485. On the same count and under the same terms, as for TGAATGAATAGTGACTTCCTTC, the figure is -0.297; as for TAGACAATCTACTTCCTCCATA, -0.597.

Another experiment has as its target FAM181A. The description is as above. Particulars: shRNA.
The sequence TCGGATGCCATCACCAGGGGGC came in with a sensor-assay potency score (higher = more potent) of -0.489. On the same count and under the same terms, as for TTTTCAGGTAGGGCTCAGCAGC, the figure is -1.38; as for ATCTTCACATCACTGTCGGATG, -1.37. For the sequence AACAAGAACAACAACTGAGATT, the sensor-assay potency score (higher = more potent) is -1.01.

Turning to AAGAACAAGAACAACAACTGAG, the sensor-assay potency score (higher = more potent) was determined as 0.506. For the sequence TTGCGATGGTCCACGGAGCGGC, the sensor-assay potency score (higher = more potent) was -0.977. Still for that read-out and setting: to TTAGCAAGACATTCCTCCCTGT belongs 0.483.

The sequence TACTTCTGGGAGAAGCGCTTGA registered a sensor-assay potency score (higher = more potent) of -0.152. Same read-out and setting: as for TTTTCTTACCCTCATAGGGAGG, the figure is -1.8; as for TTGATGTCGCTGGACGCCAGGT, -1.09; as for AAATCCAGGAGCAGCCTCCTGG, -1.06. Same read-out and setting: as for TAGCAAGACATTCCTCCCTGTA, the figure is -0.518.

Source of the values: the OligoGym collection.
Note: reference of the scale not given here.
